Assay outcomes: PubChem BioAssay, National Center for Advancing Translational Sciences (NCATS)
A350 autofl: compound fluoresces in the Alexa 350 spectral region. Compound autofluorescence, 340/450 nm, Alexa 350 dye-equivalents; active compounds read high. max dye-equivalent concentration, M. 59,000 tested, 11% active; in the data active = max dye-equivalent concentration above about 10 nM; inconclusive = mostly about 1.1 nM to 9.6 nM
HADH2 inh: inhibitors of human HADH2 dehydrogenase. Q99714. recombinant HADH2, NADH fluorescence, beta-hydroxybutyryl-CoA. Potency, µM (titrated, usually from 57.1 µM), for inactives: top-dose activity change, negative = inhibition, hits mostly inhibitors. 73,000 tested, 3.4% active. AID 886; note: potency is the fitted concentration of half-maximal effect; % is set by controls: 0 for no effect and ±100 for the full control effect; nearly all actives have a fitted effect of over 60% in size
Target sequence (Q99714 whole entry, looked up, one chain of several): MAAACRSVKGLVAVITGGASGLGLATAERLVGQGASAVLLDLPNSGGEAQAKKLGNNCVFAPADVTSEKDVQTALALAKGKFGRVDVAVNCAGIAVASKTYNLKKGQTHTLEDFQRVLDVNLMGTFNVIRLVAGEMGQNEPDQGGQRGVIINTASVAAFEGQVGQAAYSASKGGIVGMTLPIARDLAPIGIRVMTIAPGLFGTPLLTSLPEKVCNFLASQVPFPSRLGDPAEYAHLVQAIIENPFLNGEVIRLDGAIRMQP
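NADH fluorescence (ex 360/em 450 nm) read every 30 s for 4 min; activity taken as last-minus-first time point difference. Enzyme 20 nM, NAD+ 1 mM, beta-hydroxybutyryl-CoA 90 uM, pH 9.0 Tris buffer.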
HSD17B inh: HSD17B dehydrogenase inhibition; Q99714; recombinant HSD17B10, NADH fluorescence kinetic; Potency, µM (series often up to 57.1 µM), for the others: at the top dose activity change, negative = inhibition, hits mostly inhibitors; 75,000 tested, 7.6% active; AID 893;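 note: the protocol describes HADH2 (HSD17B10) and not the HSD17B4 of the title; potency is the fitted concentration of half-maximal effect; % is set by controls: 0 for no effect and ±100 for the full control effect; nearly all actives have a fitted effect of over 70% in size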
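His-tagged E. coli-expressed HADH2 at 20 nM in 100 mM Tris-HCl pH 9.0 with 0.01 % Tween-20, preincubated 15 min with compound at room temperature. Reaction with 1 mM NAD+ and 90 uM beta-hydroxybutyryl coenzyme A; NADH fluorescence (360/450 nm) read kinetically over 4 min, last minus first point.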
4MU fluor: compound fluoresces in the 4-MU spectral region; compound autofluorescence, 340/450 nm, 4-MU equivalents; active compounds read high; max dye-equivalent concentration, M; 59,000 tested, 11% active; in the data active = max dye-equivalent concentration above about 10 nM; inconclusive = mostly about 1.1 nM to 9.6 nM
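Compounds in 100 mM Tris, pH 8.0, sat 15 min at room temperature before fluorescence was read at 340 nm excitation/450 nm emission; a per-plate six-point 4-MU standard curve converted signals to dye-equivalent concentration at each compound concentration.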
AID923: qHTS Assay for Allosteric/Competitive Inhibitors of Caspase-1: Spectroscopic Profiling in AFC Spectral Region; Potency, µM (titrated, usually from 57.5 µM), inactives show at the highest dose fluorescence increase, usual class: activators; compound fluorescence, AFC spectral region (405/520 nm); 75,000 tested, 1.1% active; note: potency is the fitted concentration of half-maximal effect; 0% is about no effect
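Titrations up to 57 uM read every 20 sec for 3 min (405/520 nm) with 50 nM caspase 1 and 5 uM Ac-WEHD-AFC, pH 7.5 HEPES buffer. Fluorescence-vs-time intercept gave baseline, scaled against on-plate AFC standard.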
* marks the source's active call; other numbers are inactive results; [ ] = another dose, or the depositor's remark. The list is not random: actives were taken first. Their share in the collection is about 13%. Unless noted, calls come from the whole dose curve; as a rule, active = well fitted curve in the direction sought with a large enough effect; inconclusive = small, poorly fitted or top-dose-only effect, or another doubt; inactive = no such curve, though single readings can be large; an effect the other way counts as inactive or inconclusive.

How did CC1CCN(c2nc(-c3ccc(F)cc3)cc(C(F)(F)F)n2)CC1 do in these assays?
A350 autofl: 4.99e-08M*; HADH2 inh: 1.1%; HSD17B inh: inconclusive; 4MU fluor: 5.09e-08M*; AID923: 3.5%

How did CC(C)OC(=O)c1c(N)n(Cc2ccco2)c2nc3ccccc3nc12 do in these assays?
A350 autofl: 3.29e-06M*; 4MU fluor: 2.95e-06M*

Results for Cc1ccc(-c2cn3c(=S)[nH]nc3s2)cc1 ?
A350 autofl: inactive; HADH2 inh: 31.6µM*; HSD17B inh: inconclusive; 4MU fluor: inactive; AID923: 0.9%

Results for COP(=S)(OC)SCn1nnc2ccccc2c1=O ?
HADH2 inh: 3.5%; HSD17B inh: 31.6µM*; AID923: -0.9%

What do the screens show for `Cc1cc(OCC(=O)Nc2cc(C)nn2-c2ccccn2)c2c3c(c(=O)oc2c1)CCC3`?
A350 autofl: inconclusive; HADH2 inh: inconclusive; HSD17B inh: inconclusive; 4MU fluor: inconclusive; AID923: 0.1%

Results for CN1CCN(c2ccc3ccccc3n2)CC1 ?
A350 autofl: 1.62e-08M*; HADH2 inh: 1.5%; HSD17B inh: -8.8%; 4MU fluor: 1.7e-08M*; AID923: -0.1%

How did c1cc2ccc3cccc4ccc(c1)c2c34 do in these assays?
HADH2 inh: 31.6µM*; HSD17B inh: 31.6µM*; AID923: 0.5%

What do the screens show for `C=C(C)c1ccccc1`?
HADH2 inh: -4.5%; HSD17B inh: -3.6%; AID923: -0.1%

What do the screens show for `C=CCn1c(O)c(C=Nc2ccc(OC)cc2C)c(=O)[nH]c1=O`?
A350 autofl: 5.55e-06M*; HADH2 inh: inconclusive; HSD17B inh: inconclusive; 4MU fluor: 3.29e-06M*; AID923: 2.8%

What do the screens show for `c1ccc2c(c1)c1cccc3ccc4cccc2c4c31`?
HADH2 inh: 31.6µM*; HSD17B inh: 25.1µM*; AID923: 5.9%

Results for CCCOC(=O)COc1cc(C)cc2oc(=O)c3c(c12)CCC3 ?
HADH2 inh: 30.1%[11.4 µM]; HSD17B inh: 31.6µM*; AID923: -0.2%

How did CCOC(=O)C1OC1(C)c1ccccc1 (stereo not given) do in these assays?
HADH2 inh: 0.1%; HSD17B inh: 3.7%; AID923: 3.7%

How did COC(=O)c1ccc(COc2cc(C)cc3oc(=O)c4c(c23)CCCC4)o1 do in these assays?
HADH2 inh: 102.9%[11.4 µM]; HSD17B inh: 31.6µM*; AID923: -1.2%

How did Cc1cc(OCC(=O)Nc2c(C)n(C)n(-c3ccccc3)c2=O)c2c3c(c(=O)oc2c1)CCC3 do in these assays?
A350 autofl: 1.24e-08M*; HADH2 inh: -0.3%; HSD17B inh: -23.6%; 4MU fluor: inconclusive; AID923: 2.3%

Results for C[C@@]12CC[C@H]3[C@@H](CC=C4C[C@H](OS(=O)(=O)O)CC[C@]43C)[C@H]1CCC2=O ?
A350 autofl: inactive; HADH2 inh: -5.1%; HSD17B inh: -3.0%; 4MU fluor: inactive; AID923: -1.0%

Results for N#CC(O)c1ccccc1 (stereo not given) ?
HADH2 inh: 4.3%; HSD17B inh: 9.5%; AID923: 0.5%

What do the screens show for `N[C@H](Cc1ccc2oc3cc(=O)c4ccccc4c-3nc2c1)C(=O)O`?
A350 autofl: inconclusive; HADH2 inh: -13.1%[11.4 µM]; HSD17B inh: 15.9%[11.4 µM]; 4MU fluor: inactive; AID923: 6.4%[11.5 µM]

How did c1ccc2c(c1)ccc1cc3c(ccc4ccccc43)cc12 do in these assays?
HADH2 inh: 0.3%; HSD17B inh: inconclusive; AID923: 9.1%

Results for O=C(O)c1cccc([As]=[As]c2cccc(C(=O)O)c2)c1 (stereo not given) ?
A350 autofl: inactive; HADH2 inh: -0.9%[11.4 µM]; HSD17B inh: -6.5%[11.4 µM]; 4MU fluor: inactive; AID923: -2.8%[11.5 µM]

Results for Cc1cc(OCC(=O)O)c2c3c(c(=O)oc2c1)CCCC3 ?
A350 autofl: 4.32e-08M*; HADH2 inh: 31.6µM*; HSD17B inh: 31.6µM*; 4MU fluor: 3.74e-08M*; AID923: -0.9%
